High-throughput results (PubChem BioAssay)
Hits are enriched below; roughly 19% of the tested compounds scored in any of these assays.
HT1080 IDH1KD tx – kills HT-1080 cells with IDH1 knockdown; HT-1080 IDH1 knockdown viability, ATP luminescence, 48 h; actives 2% (n = 360,000); Potency, µM (highest dose often 46.1 µM), for the others: at the top dose activity, negative = toxicity, hits mostly cytotoxic;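 also: potency is read from the fitted curve at half-maximal effect; 0% = DMSO wells and -100% = cell-free medium wells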
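% activity derives from luminescence (CellTiter-Glo), normalised to DMSO and no-cell wells. HT-1080-IDH1KD cells, 750/well, had 48 h compound exposure at 37 °C.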
HT1080NT lethal – kills 2HG-producing HT-1080-NT fibrosarcoma cells; AID 686970; Potency, µM (titrated, usually from 46.1 µM), without a hit: top-dose activity, negative = less viability, actives largely listed as cytotoxic; actives 1.6% (n = 360,000); HT-1080-NT fibrosarcoma viability, CellTiter-Glo ATP luminescence, 48 h;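 also: NT is the 2HG producing partner of a matched IDH1 knockdown line; potency is read from the fitted curve at half-maximal effect; 0% = DMSO-treated cells and -100% = media-only wells without cells; nearly all actives have a fitted effect of over 55% in size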
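750 cells/well, RPMI + 5% FBS; 2 h settle, compound pin-transfer, 48 h at 37 degrees C. CellTiter-Glo 10 min RT, luminescence. Normalized to DMSO and media-only wells.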
DT40 TDP1 CPT – DT40-hTDP1 cell growth loss with CPT; actives 12% (n = 420,000); Potency, µM (highest dose often 46.2 µM), for inactives: at the top dose activity change, negative = growth inhibition, usual class: inhibitors; chicken DT40 Tdp1-/-;hTDP1 cells + 20 nM CPT, ATP luminescence, 48 h; also: potency is read from the fitted curve at half-maximal effect; nearly all actives have a fitted effect of over 55% in size
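Chicken DT40 Tdp1-/- cells stably complemented with human TDP1 were seeded at 400 cells/well in medium containing 20 nM camptothecin, exposed to pin-transferred compounds, and grown at 37 °C for at least 48 hr. Viability was read as ATP luminescence.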
ELG1 DNA repair – blocks ELG1-dependent DNA repair in HEK293T cells | AID 504467 | HEK293T ELG1-luciferase reporter, luminescence, 16 h; DNA damage induced by 5-fluorouridine | Potency, µM (series often up to 46.1 µM), for the others: at the highest dose activity change, negative = inhibition, usual class: inhibitors | actives 2.3% (n = 330,000); also: potency is read from the fitted curve at half-maximal effect; nearly all actives have a fitted effect of over 55% in size
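Cells (2,000 per well) received 5-fluorouridine plus test compound or DMSO and were incubated 16 hr at 37 °C, 5% CO2. Luciferase activity was read by luminescence 30 min after ONE-Glo addition; signal suppression marked inhibition of damage-induced ELG1 function.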
IL1B secr inh – blocks inflammasome-driven IL-1 beta release; THP-1 LPS/ATP IL-1B secretion, AlphaLISA, 16 h; active compounds read low; activity change, % at 57.5 µM; actives 4.7% (n = 360,000); AID 743279; in the data active = activity change below about -50%; inconclusive = mostly about -30% to -49%
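Secreted IL-1B measured by AlphaLISA bead assay after 16 h compound exposure of THP-1 cells; compounds (final up to 57.5 uM) added 1 h before LPS (250 ng/mL) and ATP (1.25 mM) stimulation; lower signal means less secretion.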
DT40 TDP1 no CPT – qHTS for Inhibitors of human tyrosyl-DNA phosphodiesterase 1 (TDP1): qHTS in cells in absence of CPT; DT40 Tdp1-/- hTDP1 cells, no CPT, ATP luminescence, 48 h; Potency, µM (top dose mostly 46.2 µM), without a hit: at the top dose activity change, negative = growth inhibition, hits mostly inhibitors; actives 15% (n = 420,000); also: potency is read from the fitted curve at half-maximal effect; nearly all actives have a fitted effect of over 55% in size
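Camptothecin absent (DMSO only). Human TDP1-complemented DT40 knockout cells, 400 cells/well, 37 °C for minimum 48 hr; ATP measured via CellTiter-Glo, 30 min dark incubation, luminescence.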
Numbers without * were called inactive; ? = inconclusive; . = not tested or not shown; ! = not confirmed by another sample; [ ] = remark or other dose. Unless noted, calls follow the shape of the dose curve; as a rule, active = well fitted curve in the direction sought with a large enough effect; inconclusive = small, poorly fitted or top-dose-only effect, or another doubt; inactive = no such curve, though single readings can be large; an effect the other way counts as inactive or inconclusive. Unless noted, % is scaled to controls: 0 for no effect and ±100 for the full control effect.

SMILES | HT1080 IDH1KD tx | HT1080NT lethal | DT40 TDP1 CPT | ELG1 DNA repair | IL1B secr inh | DT40 TDP1 no CPT
CN(CCOc1ccccc1)CC(=O)Nc1ccc(S(=O)(=O)N2CCCC2)cc1 | -2.0% | -2.8% | ? | -8.2% | 0.0 | ?
COc1ccc(CNC(=O)C2CCN(S(=O)(=O)c3c(C)noc3/C=C/c3ccccc3F)CC2)cc1 | . | . | ? | . | . | -15.6%
Cc1ccc(Cn2c(=O)c3cccnc3n(CC(=O)Nc3cccc(C(F)(F)F)c3)c2=O)cc1 | -17.4% | -11.9% | ? | -25.4% | -8.7 | 16.4µM*
O=C(Nc1ccc(Br)cc1)C1CCCN1S(=O)(=O)c1ccc(F)cc1 (stereo unspecified) | . | . | ? | . | . | 14.6µM*
CCOC1(C)OCC(=O)[C@]2(CCC3C4CCC5=CC(=O)C=CC5(C)C4C(=O)CC32C)O1 (stereo partly specified) | 6.2% | 10.6% | -4.0% | -1.3% | 4.1 | ?
O=C1N=C(N2CCOCC2)S/C1=C\c1ccccc1OS(=O)(=O)c1ccccc1 | 8.8% | -12.0% | 11.6µM* | ? | 11.7 | 8.2µM*
CCOC(=O)CSc1nc(N)c(C#N)cc1C#N | -7.0% | 1.9% | -27.6% | ? | ? | 16.4µM*
CSCCC(C(=O)NC1CCCC1)n1c(-c2ccccn2)nc2ccccc21 (stereo unspecified) | -16.6% | -7.2% | ? | . | -12.2 | ?
O=C(NCc1ccccc1)C(c1cc2ccccc2o1)n1c(=O)c(-c2cc3ccccc3[nH]2)nc2ccccc21 (stereo unspecified) | ? | -24.8% | ? | . | 63.6 | ?
Cc1noc(C)c1S(=O)(=O)Nc1ccc(C#N)cc1 | 6.1% | -0.1% | -3.0% | -15.8% | 19.3 | 8.3%
CCOC(=O)c1[nH]nc(-c2cc(CC)c(O)cc2O)c1-c1cscn1 | ? | ? | ? | ? | -60.6* | ?
COc1ccccc1N/C(N)=N/c1nc(CSc2ccc(C)cc2)cc(=O)[nH]1 | -22.8% | -11.5% | 18.4µM* | 10µM* | 87.2 | 7.31µM*
O=C(NCc1ccco1)c1ccc(COc2ccccc2Cl)cc1 | -14.4% | -12.8% | ? | -3.3% | -57.4* | ?
COc1cc(OC)c(OC)cc1CN1CCOc2ccc(CN3C[C@@H](C)O[C@@H](C)C3)cc2C1 | . | . | -18.6%[9.04 µM] | . | . | ?
O=C(OCc1ccccc1)C1CCN(S(=O)(=O)c2cccs2)CC1 | 16.7% | 12.5% | -29.2% | . | 18.0 | -2.9%
C#CCOCCOCCOCCNc1nc(N2CCN(C(=O)[C@H](CCC(=O)O)n3cc(C(N)CO)nn3)CC2)nc(N2CCN(C(=O)[C@H](CCC(=O)O)n3cc(C(N)CC(C)C)nn3)CC2)n1 (stereo partly specified) | . | . | . | 27.2% | . | .
COCc1cc(O)c(O)c(O)c1-c1c(COC)cc(O)c(O)c1O | . | . | 5.01µM* | . | . | 4.47µM*
CCOC(=O)Cc1csc(NC(=O)Cc2ccccc2)n1 | 12.3% | -7.4% | 21.8% | 2.0% | 6.5 | ?
O=C(CSc1nnnn1Cc1ccccc1)Nc1ccccc1 | 2.0% | -2.0% | -18.3% | -9.9% | -0.6 | 0.9%
COc1ccc(C(=O)NC2CC2)cc1OC1CCN(Cc2ccc(F)cc2Cl)CC1 | -11.7% | -3.1% | ? | . | ? | 18.4µM*
CCc1c(C#N)c(SCCC(=O)Nc2ccc(OC)cc2)nc2c1C(=O)CC(C)(C)C2 | -9.7% | -5.0% | -24.2% | ? | ? | ?
CCN(C(=O)CSc1nc2ccccc2n1CC(=O)Nc1ccccc1C)c1ccccc1 | . | . | ? | . | . | 20.6µM*
Cc1cc2cc(CN(CCN(C)C)C(=S)NCc3ccco3)c(=O)[nH]c2cc1C | ? | ? | ? | ? | -79.8* | 13µM*
O=C(NCCCN1CCOCC1)C(=O)N/N=C/c1c(Cl)cccc1Cl | 20.3% | 29.5% | -0.2% | ? | 0.0 | -3.8%
CCC(C)c1ccc(NC(=S)NC2CCN(Cc3ccccc3)CC2)cc1 (stereo unspecified) | ? | 18.4µM* | 8.2µM* | ? | -94.0* | 7.31µM*
SMILES | HT1080 IDH1KD tx | HT1080NT lethal | DT40 TDP1 CPT | ELG1 DNA repair | IL1B secr inh | DT40 TDP1 no CPT
CC(C)(C)NC(=O)C(c1cc2ccccc2o1)n1c(=O)c(-c2ccco2)nc2ccccc21 (stereo unspecified) | 6.6% | 7.8% | ? | . | -3.4 | ?
O=C(c1cccc2ccccc12)C1CCCN(C(=O)CCCn2cncn2)C1 (stereo unspecified) | -10.4% | -3.3% | -22.1% | 7.1% | -1.5 | 16.4µM*
Cc1cccc(CCNC(=O)c2cccc3c2C(=O)N(C2CCCCC2)C3)c1 | -24.4% | ? | ? | -2.8% | -65.6* | -3.6%
O=C1C=CC2=C3c4cc(O)c(O)cc4CC3(O)COC2=C1O (stereo unspecified) | -16.6% | -26.1% | 16.4µM*! | . | -3.1 | ?
N#Cc1ccccc1OCCCN1CCC(C(O)(c2ccccc2)c2ccccc2)CC1 | ? | ? | 18.4µM* | . | ? | ?
CC1=CC2=NC(=O)CC(C)(C(=O)N(CC(=O)NC(C)(C)C)C3CCCC3)N2C=C1 (stereo unspecified) | 1.3% | 12.7% | -20.8% | 1.2% | -1.6 | -6.3%
Cc1cc(-c2ccc(S(=O)(=O)Nc3cc(Cl)ccc3C)s2)on1 | . | . | 4.61µM* | . | . | 2.91µM*
CC1CCN(c2nc3c(c(=O)[nH]c(=O)n3C)n2CC(C)CSc2nnnn2-c2ccccc2)CC1 (stereo unspecified) | 8.6% | -3.2% | 16.4µM* | ? | ? | ?
OCCC1CN(Cc2nc3ccccc3s2)CCN1CCc1ccccc1 (stereo unspecified) | -10.4% | -3.6% | ? | -10.1% | -1.6 | 25.9µM*
COc1cc(CN2CCC(C(=O)NCC(C)(C)CN(C)C)CC2)ccc1OCc1ccccc1 | -22.4% | ? | 6.51µM* | 12.0% | -9.3 | ?
CCCCC(=O)N(Cc1ccc(-c2ccccc2-c2nn[nH]n2)cc1)[C@@H](C(=O)O)C(C)C | . | . | -18.0% | . | . | -20.8%
C=C(C)C1CC=C(C)/C(=N/NC(=O)C2CC2c2ccccc2)C1 (stereo unspecified) | -2.0% | -0.5% | -23.8% | -16.4% | -9.9 | ?
CCCNC(=S)NC1CC2CCCC(C1)N2Cc1ccccc1OC (stereo unspecified) | 6.2% | -2.6% | -13.9% | . | -5.0 | -25.2%
N#Cc1ccc(C(=O)N2CCCC(c3cc(C(=O)NCc4cccnc4)no3)C2)cc1 (stereo unspecified) | 2.9% | ? | ? | . | 17.5 | ?
